ADAM10 inh: inhibits human ADAM10; recombinant ADAM10, EDANS/DABCYL FRET peptide cleavage, 3 h; inhibition, % at 7 µM; 370,000 tested, 0.62% active; AID 720582; O14672;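 active means inhibition above a per-campaign cutoff equal to the mean of compounds falling between control-based bounds plus 3 SD, cut at about 20% in these data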
GC-A act: GC-A (human) enzyme activation; 370,000 tested, 0.14% active; activation, % at 10 µM; HEK293 GC-A cells, cGMP TR-FRET, EC30 ANP; 0% at EC30 ANP, 100% saturating ANP; P16066; in the data active means activation above about 40%
Target sequence (P16066 whole entry, looked up): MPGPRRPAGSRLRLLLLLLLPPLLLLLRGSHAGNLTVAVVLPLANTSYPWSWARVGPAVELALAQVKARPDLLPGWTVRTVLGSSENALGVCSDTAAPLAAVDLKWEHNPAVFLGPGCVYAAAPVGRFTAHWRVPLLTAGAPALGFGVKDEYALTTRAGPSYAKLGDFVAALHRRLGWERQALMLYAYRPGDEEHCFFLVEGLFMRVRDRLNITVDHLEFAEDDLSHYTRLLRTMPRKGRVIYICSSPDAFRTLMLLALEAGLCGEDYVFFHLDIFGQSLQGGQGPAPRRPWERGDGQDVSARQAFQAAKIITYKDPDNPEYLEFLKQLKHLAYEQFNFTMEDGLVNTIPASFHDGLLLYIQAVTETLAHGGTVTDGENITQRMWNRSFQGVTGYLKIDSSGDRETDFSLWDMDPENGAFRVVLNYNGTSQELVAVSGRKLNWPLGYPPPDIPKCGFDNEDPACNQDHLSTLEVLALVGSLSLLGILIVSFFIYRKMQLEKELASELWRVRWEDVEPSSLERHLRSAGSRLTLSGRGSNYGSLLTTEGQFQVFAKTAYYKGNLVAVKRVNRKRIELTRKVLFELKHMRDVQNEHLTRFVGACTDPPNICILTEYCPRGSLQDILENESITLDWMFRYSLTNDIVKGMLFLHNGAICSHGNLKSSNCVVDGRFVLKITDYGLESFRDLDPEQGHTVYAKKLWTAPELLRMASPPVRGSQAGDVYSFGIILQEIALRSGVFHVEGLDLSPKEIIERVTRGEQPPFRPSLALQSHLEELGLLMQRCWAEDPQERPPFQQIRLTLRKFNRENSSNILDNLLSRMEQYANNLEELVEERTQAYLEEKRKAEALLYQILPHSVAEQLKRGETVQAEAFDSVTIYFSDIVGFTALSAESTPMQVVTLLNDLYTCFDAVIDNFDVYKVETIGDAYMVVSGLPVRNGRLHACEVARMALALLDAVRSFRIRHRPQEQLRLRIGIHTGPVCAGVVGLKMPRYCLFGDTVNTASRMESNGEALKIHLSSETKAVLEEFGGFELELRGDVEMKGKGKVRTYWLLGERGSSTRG
ADAM17 inh: inhibits human ADAM17; recombinant ADAM17, EDANS/DABCYL FRET peptide cleavage; inhibition, % at 6.95 µM; 370,000 tested, 0.83% active;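 active means inhibition above the mean of compounds lying between control limits plus 3 SD, set per campaign, cut at about 8.5% in these data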
proKLK7 act: activators of human kallikrein-7 zymogen; P49862; purified proKLK7, EDANS-DABCYL substrate fluorescence; 100% is mature enzyme control, 0% vehicle; activation, % at 7 µM; 370,000 tested, 0.9% active; AID 652039;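 active means activation above the mean of all tested compounds plus 3 SD, computed per campaign excluding outliers beyond control limits, cut at about 13% in these data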
GC-B act: GC-B (human) receptor activation; P20594; 370,000 tested, 0.11% active; activation, % at 10 µM; HEK293-GC-B cells, CNP EC30, cGMP TR-FRET; 0% at EC30 CNP, 100% saturating CNP;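 active means activation at 10 µM reaching about 35% in either raw or pattern-adjusted values, limit read from the data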
ADAM10 confirm: confirmation of inhibitors of human ADAM10; ADAM10 QFRET peptide cleavage, EDANS fluorescence; AID 743208; inhibition, % at 6.95 µM; shares compounds with ADAM10 inh; 2,100 tested, 1% active;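 active means inhibition above about 20% chosen separately for each screening run, limit read from the data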
ADAM17 counter: counter-screen for ADAM10 exosite inhibitors: inhibitors of human ADAM17 | shares compounds with ADAM10 inh | ADAM17 QFRET peptide cleavage, EDANS fluorescence | inhibition, % at 6.95 µM | 2,100 tested, 0.5% active;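 active means mean triplicate inhibition above the solvent-only control wells' mean plus 3 SD, cut at about 12% in these data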
ADAM10 ctr: ADAM10 inhibition, counter-screen for ADAM17 exosite hits; shares compounds with ADAM17 inh; recombinant ADAM10, EDANS/DABCYL FRET peptide cleavage, 3 h; inhibition, % at 6.95 µM; 2,900 tested, 47% active;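 active means mean inhibition over the triplicate runs exceeds the activity threshold set in the earlier primary screen, cut at about 20% in these data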
ADAM17 confirm: confirmation of inhibitors of human ADAM17; shares compounds with ADAM17 inh; recombinant ADAM17, EDANS/DABCYL QFRET peptide cleavage; inhibition, % at 6.95 µM; 2,900 tested, 65% active; AID 743257;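 active means mean inhibition across replicates above the hit cutoff set in the primary screen, cut at about 8.5% in these data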
A number is an active result; – = inactive; · = no result shown. Most compounds without a hit are left out; they make up all but 2.2% or so of the library.

SMILES	ADAM10 inh	GC-A act	ADAM17 inh	proKLK7 act	GC-B act	ADAM10 confirm	ADAM17 counter	ADAM10 ctr	ADAM17 confirm
CCOC(=O)Cn1cc(CN2CCS(=O)(=O)N(Cc3ccc(C)cc3)C(C(=O)OC)C2)nn1 (stereo not given)	–	–	–	–	–	·	·	·	·
COc1cc(/C=C/C=C2/CC/C(=C/C=C/c3ccc(O)c(OC)c3)C2=O)ccc1O	22	–	17	–	–	–	–	–	–
COC(=O)c1ccc(Cl)c(NC(=O)CN(c2ccc(OC)cc2)S(=O)(=O)c2ccccc2)c1	35	–	18	–	–	–	–	26	16
CC(=O)N1c2cc(S(=O)(=O)N3CCN(c4ccccc4F)CC3)c(Br)cc2CC1C (stereo not given)	–	–	–	–	–	·	·	·	·
CC(C)CSc1nnc(-c2ccco2)n1C	–	–	–	–	–	·	·	·	·
COC(=O)[C@]12C[C@H](CC(=O)NCc3ccc(OC)c(OC)c3)C(=O)N(Cc3cccc4ccccc34)C1=C[C@H](C(C)(C)C)O[C@@H]2C	20	–	8.8	–	–	–	–	29	22
O=[N+]([O-])c1ccc(O)c(/C=N/Nc2ccccn2)c1	24	–	30	–	–	29	31	48	54
Cc1ccc(NS(=O)(=O)c2ccc(NC(=O)c3ccc(Br)o3)cc2)c(C)c1	23	–	11	–	–	–	–	32	15
Cc1c(Cl)cccc1Nc1nc(N)nc(CSc2ncccn2)n1	–	–	–	–	–	·	·	·	·
CCCCCCCCN1C(=O)[C@@H](CC(=O)NCC2CCCCC2)C[C@@]2(C(=O)OC)C1=C[C@H](COCc1ccccc1)O[C@@H]2C	–	–	–	–	–	·	·	·	·
O=C(COC(=O)c1cccc(S(=O)(=O)N2CCOCC2)c1)Nc1nc(-c2ccccc2Cl)cs1	37	–	16	–	–	–	–	35	17
Cc1cc(C)cc(NC(=O)C2(c3ccccc3)CC2(Cl)Cl)c1 (stereo not given)	20	–	9.9	–	–	–	–	–	9.6
FC(F)Sc1ccc(NC(=S)NC2CCCCC2)cc1	25	–	14	–	–	–	–	–	11
COc1ccc2cc(C(N)=O)c(=Nc3ccc(C)cc3)oc2c1	–	–	–	–	–	·	·	·	·
COc1ccc(-c2cn[nH]c2-c2ccc(OCc3ccccc3)cc2O)cc1OC	33	–	9.7	–	–	–	–	34	16
Fc1ccc(CNC(=S)Nc2cccc(C(F)(F)F)c2)cc1	–	–	–	–	–	·	·	·	·
CCOC(=O)N1CCN(CCC(=O)c2ccc(OC)cc2)CC1	–	–	–	–	–	·	·	·	·
CCCCC1C2C(=O)N(c3ccccc3)C(=O)C2ON1c1ccccc1 (stereo not given)	–	–	–	–	–	·	·	·	·
CC(C)(C)c1ccc(S(=O)(=O)N2CCC(c3cn4ccccc4n3)CC2)cc1	–	–	–	–	–	·	·	·	·
O=C(Nc1sc2c(c1-c1nc3ccccc3s1)CCNC2)C(F)F	–	–	–	·	–	·	·	·	·
COc1ccccc1C1C=C(c2ccc(Cl)cc2)Nc2nc(N3C(=O)CCC3=O)nn21 (stereo not given)	–	–	–	–	–	·	·	·	·
Cc1ccc(NC(=O)COC(=O)/C(=C/c2cccs2)c2cccs2)cc1S(=O)(=O)N(C)C	24	–	15	–	–	–	–	–	13
Cc1cc(=O)oc2cc(OCC(=O)N3CCN(C(=O)c4ccco4)CC3)ccc12	–	–	–	–	–	·	·	·	·
CCc1ccc(NC(=O)C2=CC(c3cccs3)=NS(=O)(=O)N2C)cc1	29	–	18	–	–	–	–	23	13
CCOC(=O)c1ccc(N2C(=O)c3n[nH]c(C)c3C2c2ccc(OC)cc2)cc1 (stereo not given)	–	–	–	–	–	·	·	·	·
SMILES	ADAM10 inh	GC-A act	ADAM17 inh	proKLK7 act	GC-B act	ADAM10 confirm	ADAM17 counter	ADAM10 ctr	ADAM17 confirm
CCc1nc2ccccc2c(C(=O)OCC(=O)Nc2ccc(S(=O)(=O)N3CCOCC3)cc2)c1C	19.8	–	10.0	–	–	–	–	20.5	12.5
COCCOC(=O)c1c(C)n(C)c2ccc(OC(=O)c3c(OC)cccc3OC)cc12	20.7	–	10.2	–	–	–	–	–	9.1
COc1ccc(S(=O)(=O)Nc2ccc(Nc3ccccc3)cc2)cc1	21	–	12	–	–	–	–	–	11
CCC[C@H]1CN(c2ccc(Br)cc2)C(=O)[C@@H]1CC(=O)Nc1ccc(OC)cc1	–	–	–	–	–	·	·	·	·
CC(C)C[C@H](NC(=O)c1[nH]cnc1C(=O)N[C@H](C)c1ccccc1)C(=O)OCc1ccccc1	27.3	–	12.9	–	–	–	–	46.0	20.9
CC(C)(C)OC(=O)N1CCC(NC(=O)c2nc[nH]c2C(=O)NCC(=O)OCc2ccccc2)CC1	22.7	–	8.7	–	–	–	–	–	–
COC[C@H]1CCCN1c1cccc2c1S(=O)(=O)N(C1CC1)CC[C@@H](C)O2	–	–	–	–	–	·	·	·	·
CCCCNC(=O)/C=C1\Sc2ccccc2NC1=O	–	–	–	–	–	·	·	·	·
COc1ccc(CN2C(=O)c3ccnn3CC2(C)c2nnnn2-c2c(C)cccc2C)cc1 (stereo not given)	–	–	–	–	–	·	·	·	·
COC(=O)C1CN(C2CCCC2)CCS(=O)(=O)N1Cc1ccc(OC)cc1 (stereo not given)	–	–	–	–	–	·	·	·	·
CCC(C(=O)Nc1ccccc1N1CCCC1)c1ccccc1F (stereo not given)	–	–	–	–	–	·	·	·	·
O=C(CSc1nc2ccccc2s1)NNC(=S)Nc1ccc(Br)cc1	21	–	13	–	–	–	–	–	–
COC(=O)[C@]12C[C@H](CC(=O)NCc3cccc4ccccc34)C(=O)N(Cc3ccco3)C1=C[C@H](C(C)(C)C)O[C@@H]2C	24	–	9.4	–	–	–	–	32	15

Source: PubChem (several laboratories)
